Test results published in PubChem BioAssay (NCI).
About 83,000 compounds went through this panel and 20% of them were active in at least one assay; those are over-represented in the sample as a whole.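 Interpretation: 100, growth as untreated; towards 0, rising growth inhibition; 0, no net growth; 0 to -100, cell death. Compounds scoring below 10 were considered active.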 A number with no mark means an inactive call. Activity calls are given as the source filed them.

test system: SK-OV-3 ovarian; experiment: NCI-60 one-dose screen, 48 h (100 = growth as untreated, 0 = no growth, -100 = all killed); details: 10 µM unless noted
Method: Growth inhibition of the SK-OV-3 human tumor cell line is measured as a screen for anti-cancer activity. Cells are grown in 96 well plates and exposed to the test compound for 48 hours. Compounds are tested at a single concentration, which is 10^-5 M for most compounds. The reported endpoint is percent growth (GI% or GIPRCNT), where numbers from 0 - 100% represent growth inhibition, and numbers from -100% - 0 represent cell death. For example, a value of 40 represents 60% growth inhibition. A value of 0 means no net growth occurred over the course of the experiment. A value of -40 indicates 40% of cells at the beginning of the experiment died by the end of the experiment. A value of -100 means all cells are dead at the end of the experiment.
NCI-60 Human Tumor Cell Lines Screen was performed using the standard one-dose NCI protocol, which is described in more detail at https://dtp.cancer.gov/discovery_development/nci-60/default.htm.
Compounds with GIPRCNT values below 10 were considered active. Activity score was based on GIPRCNT using the following formula: […]
Score is 0 for GIPRCNT values of 100 or above, 50 for GIPRCNT values of 0, and 100 for GIPRCNT values of -100.

| Compound | growth |
| --- | --- |
| CO[C@@H](C(=O)N1Cc2[nH]nc(NC(=O)c3ccc(N4CCN(C)CC4)cc3)c2C1)c1ccccc1 | 7.44% (active) |
| Cc1sc2c(c1C)c(=O)nc1c(-c3nc(-c4ccccc4)cs3)n[nH]n12 | 89.6% |
| CC(C)OP(=O)(CCC(=O)c1c[nH]c2ccccc12)OC(C)C | 89% |
| COC(=O)CCCNc1c(-c2c(O)c(O)cc3c(O)c(-c4c(C)cc5c(-c6nc7ccccn7c6NCCCC(=O)OC)c(O)c(O)cc5c4O)c(C)cc23)nc2ccccn12 | 50.5% |
| C=CCCCOC1[C@H](OCc2ccccc2)C(OCc2ccccc2)C(OC)O[C@@H]1CNC(=O)c1cccc(I)c1 (stereo not given in full) | 45.5% |
| Cn1cnc2c(F)c(Nc3ccc(Br)cc3F)c(C(=O)NOCCO)cc21 | 50.2% |
| Cn1cc(-c2[nH]c3cc(NC(=O)[C@H](N)C4CCCCC4)cc4c3c2C=NNC4=O)cn1 | 6.78% (active) |
| CCc1cc2c(c3ccc(C(=O)CBr)cc13)CCCC2 | 103% |
| CCN(CC)c1cc2oc3cc(N)cc(=N)c-3nc2cc1C | 103% |
| CCCCCc1ccc(C)cc1OC(=O)CCl | 107% |
| Cc1ccc(-n2nc(C(C)(C)C)cc2NC(=O)NCc2cc(F)ccc2Oc2ccc3c(cnn3CCO)c2)cc1 | 18.2% |
| COC(=O)Nc1nc2ccc(C(=O)c3ccc(N(C)C4COC4)cc3)cc2[nH]1 | 6.93% (active) |
| O=C(c1c(F)ccc(NS(=O)(=O)N2CC[C@@H](F)C2)c1F)c1c[nH]c2ncc(-c3cnc(C4CC4)nc3)cc12 | 3.3% (active) |
| CCCCCC(=O)OCc1ccc(Cl)c(Cl)c1 | 107% |
| O=C(NC[C@H](O)CO)c1ccncc1Nc1ccc(I)cc1F | 33.8% |
| CC(C)(C)C(=O)OCOP(=O)(OCOC(=O)C(C)(C)C)C1CCCN(OC(=O)c2ccccc2)C1=O (stereo not given) | 20.6% |
| CCCNC(=O)c1cn2ncnc(Nc3cc(C(=O)NC4CC4)ccc3C)c2c1C | 70.5% |
| CCN1CCN(c2cc(C)nc(N(CCCNc3ccnc4cc(Cl)ccc34)Cc3cccs3)n2)CC1 | 65.5% |
| O=C(O)c1ccc(Nc2ncc3c(n2)-c2ccc(Cl)cc2C(c2c(F)cccc2F)=NC3)cc1 | 59.7% |
| CC(C)(O)CC(=O)NCCn1ccc2ncnc(Nc3ccc(Oc4cccc(C(F)(F)F)c4)c(Cl)c3)c21 | -21% (active) |

| Compound | growth |
| --- | --- |
| Cn1ccnc1C(=O)/C=C/c1ccc(CC(=O)Nc2ccc(C(F)(F)F)cc2)cc1 | 53.5% |
| COc1ccc(C2CC(=O)c3c(O)c(OC)c(OC)c(OC)c3O2)cc1O (stereo not given) | 40% |
| CCCCCCCC(=O)SCC/C=C/[C@@H]1CC(=O)NCc2cc(ccn2)C2=N[C@@](C)(CS2)C(=O)N[C@@H](C(C)C)C(=O)O1 | -22.6% (active) |
| CNC(=O)c1ccc(Nc2ncc(C(F)(F)F)c(NCc3nccnc3N(C)S(C)(=O)=O)n2)cc1 | -21.1% (active) |
| CC(C)[C@@H]1CC[C@@H]2[C@@H]1[C@H](OC(=O)/C=C/c1ccccc1)[C@]1(C(C)C)C[C@@H](OC(=O)CO)[C@@]2(C)O1 | 91.3% |
| CC1(O)CC(c2nc(-c3ccc4ccc(-c5ccccc5)nc4c3)c3c(N)nccn23)C1 (stereo not given) | 13.5% |
| COc1ccc2c(c1)cn1c3ccc(O)cc3nc(N)c21 | 5.03% (active) |
| CO[C@H]1C[C@@H]2CC[C@@H](C)[C@@](O)(O2)C(=O)C(=O)N2CCCC[C@H]2C(=O)O[C@H]([C@H](C)C[C@@H]2CC[C@@H](OC(=O)C(C)(CO)CO)[C@H](OC)C2)CC(=O)[C@H](C)/C=C(\C)[C@@H](O)[C@@H](OC)C(=O)[C@H](C)C[C@H](C)\C=C/C=C/C=C/1C | 20.4% |
| C=CC[n+]1c(/C=C2\Sc3ccccc3N2C)sc(-c2ccccc2)c1-c1ccccc1 | -15% (active) |
| Cc1cn(-c2cc(NC(=O)c3ccc(C)c(Nc4nccc(-c5cccnc5)n4)c3)cc(C(F)(F)F)c2)cn1 | 119% |
| COc1cc2nc(Nc3cccc(Cl)c3)nc(N)c2cc1OC | 114% |
| C[C@H](NC(=O)c1c(N)nn2cccnc12)c1cc2cccc(C#Cc3cnn(C)c3)c2c(=O)n1-c1ccccc1 | -1.83% (active) |
| CC(=O)OC1Oc2ccccc2-c2oc(=O)c(-c3cc4ccc(N(C)C)cc4oc3=O)cc21 (stereo not given) | 48.1% |
| O=C(/C=C/c1ccc2c(c1)OCO2)c1c(O)c2ccccc2oc1=O | 94.2% |
| Cc1nc(Nc2n[nH]c3c2CN(C(=O)N[C@H](CN(C)C)c2ccccc2)C3(C)C)c2sccc2n1 | -26.8% (active) |
| Cc1cc(-c2cc(O)ccc2Cl)cc2nnc(Nc3ccc(OCCN4CCCC4)cc3)nc12 | -77.7% (active) |
| CCCCOc1nc2cc(Cl)ccc2cc1/C=C/c1cc(/C=C/c2cc3ccc(Cl)cc3nc2OCCCC)n(-c2ccccc2)n1 | 51.5% |
| Clc1ccc(C(Cn2ccnc2)OCc2ccsc2Cl)c(Cl)c1 (stereo not given) | 70.7% |
| O=C1NC(=O)[C@@H](c2cn3c4c(cccc24)CCC3)[C@@H]1c1c[nH]c2ccccc12 | -0.0481% (active) |
| CC/C(=C(/c1ccc(Cl)cc1)c1ccc(OCCN2CCCCC2)cc1)c1ccc(Cl)cc1 | 83.7% |
